Screening results as filed in PubChem.
Sfp PPTase inh: blocks B. subtilis Sfp PPTase activity. Biochemical Sfp PPTase activity, qHTS. Potency, µM, usual class: inhibitors. 310,000 tested, 3.5% active. AID 1490;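 note: the enzyme is Sfp with the accession as filed and its product quenches rhodamine fluorescence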
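After 15 min at room temperature with compound, 15 nM Sfp received 5 uM rhodamine-CoA plus 12.5 uM BHQ-2-ybbR (50 mM Hepes pH 7.6, 10 mM MgCl2). Rate came from the fluorescence difference over 30 min, ex 525/em 598 nm.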
HP1b binding inh: inhibitors of HP1-beta chromodomain binding to methylated histone tails. AlphaScreen HP1-beta / biotin-H3K9me3 peptide binding. Potency, µM (series often up to 114 µM), hits mostly inhibitors. 390,000 tested, 0.56% active. AID 540317; note: nearly all actives have a fitted effect of over 70% in size
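AlphaScreen: HP1-beta (50 nM) preformed 30 min with biotin-H3(1-18)K9me3 peptide (50 nM) in PBS pH 7.4, 0.01% Tween-20. Compound added for 30 min at RT, then streptavidin donor/nickel chelate acceptor beads (10 ug/mL) for 30 min.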
BAZ2B inh: BAZ2B (human) inhibition; AlphaScreen BAZ2B-H3K14Ac peptide displacement; Potency, µM (top dose mostly 114 µM), hits mostly inhibitors; 360,000 tested, 4.4% active; AID 504333; note: nearly all actives have a fitted effect of over 60% in size
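Inhibition is scored as reduced AlphaScreen emission. The BAZ2B/b-H3(5-23)K14Ac complex (50 nM each) in PBS pH 7.4, 0.01% Tween-20 meets compound (up to 110 uM) for 30 min at RT before bead addition.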
JMJD2A Tudor: blocks the human JMJD2A Tudor domain | O75164 | AlphaScreen JMJD2A-Tudor / H3K4me3 peptide binding | Potency, µM (series often up to 114 µM), most hits filed as inhibitors | 390,000 tested, 4.4% active | AID 504339; note: nearly all actives have a fitted effect of over 50% in size
G9a block: inhibitors of human histone lysine methyltransferase G9a; Q96KQ7; G9a H3K9 monomethylation, AlphaScreen, 2 h; Potency, µM (highest dose often 102 µM), most hits filed as inhibitors; 350,000 tested, 8.8% active; note: nearly all actives have a fitted effect of over 75% in size
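AlphaScreen detection with an anti-monomethyl H3K9 antibody quantified product after a 2 h room-temperature reaction containing 500 nM biotinylated H3K9 peptide, 20 µM SAM and 20 nM enzyme, which had been preincubated 15 min with compound.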
12-LOX inh: blocks human arachidonate 12S-lipoxygenase. P18054. Potency, µM (series often up to 108 µM), hits mostly inhibitors. purified 12hLO, xylenol orange hydroperoxide absorbance. AID 1671190. 580,000 tested, 1.1% active
Target sequence (P18054 whole entry, looked up): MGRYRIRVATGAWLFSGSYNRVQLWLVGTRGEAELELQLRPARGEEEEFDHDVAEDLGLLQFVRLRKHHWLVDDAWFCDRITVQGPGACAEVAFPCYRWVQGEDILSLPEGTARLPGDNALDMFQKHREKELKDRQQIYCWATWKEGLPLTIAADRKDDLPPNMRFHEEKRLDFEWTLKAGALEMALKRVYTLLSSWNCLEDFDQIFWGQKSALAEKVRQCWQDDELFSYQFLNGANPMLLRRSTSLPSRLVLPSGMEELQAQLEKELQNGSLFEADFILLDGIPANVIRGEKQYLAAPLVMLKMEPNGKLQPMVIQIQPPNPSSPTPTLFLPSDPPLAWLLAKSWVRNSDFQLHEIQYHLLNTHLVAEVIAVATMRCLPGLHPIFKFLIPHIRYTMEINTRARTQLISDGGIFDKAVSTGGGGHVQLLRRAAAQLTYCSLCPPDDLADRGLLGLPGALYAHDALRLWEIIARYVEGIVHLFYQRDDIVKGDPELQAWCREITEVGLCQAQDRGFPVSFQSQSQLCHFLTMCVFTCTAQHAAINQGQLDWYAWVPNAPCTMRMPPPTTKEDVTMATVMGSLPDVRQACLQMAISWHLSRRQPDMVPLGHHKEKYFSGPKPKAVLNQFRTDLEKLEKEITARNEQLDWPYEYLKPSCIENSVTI
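Purified human 12hLO (150 nM final) in 25 mM Hepes, 0.01% Triton X-100, pH 7.0 was preincubated 15 min at room temperature with compound. Then 40 uM arachidonic acid was added, 30 min. Hydroperoxide was read by Fe-XO absorbance ratio 573/405 nm.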
A number is an active result; – = inactive; ? = inconclusive; · = no result shown; ! = not active in a repeat; [ ] = remark or other dose. Shown are actives, neighbours in structure and some others; about 8.7% of the full set was active somewhere. Calls come from the whole dose curve; as a rule, active = well fitted curve in the direction sought with a large enough effect; inconclusive = small, poorly fitted or top-dose-only effect, or another doubt; inactive = no such curve, though single readings can be large; an effect the other way counts as inactive or inconclusive.

SMILES | Sfp PPTase inh | HP1b binding inh | BAZ2B inh | JMJD2A Tudor | G9a block | 12-LOX inh
CN(C)c1ccc(-c2noc([C@@H]3CCCN3CC3CCCCC3)n2)cn1 | · | · | · | · | · | –
Cc1noc(C)c1S(=O)(=O)N1CCC2(CC1)C(=O)NN=C2C1CC1 | · | · | · | · | · | –
CC(=O)c1ccc(NS(=O)(=O)Cc2ccccc2)cc1 | – | – | – | – | – | –
NS(=O)(=O)c1cc(C(=O)O)cc(N2CCCC2)c1Oc1ccccc1 | – | – | – | – | 17.8µM! | –
O=C(CC1Sc2ccccc2NC1=O)Nc1cccc(C(=O)O)c1 (stereo not drawn) | – | ? | 56.2µM | 50.1µM | 39.8µM | –
CCOc1ccc(N(Cc2nc3nc(C)cc(C)n3n2)S(=O)(=O)c2ccccc2)cc1 | · | · | · | · | · | –
Cc1cn2nc(C(=O)NC(C)c3ccccc3)cc2c(N2CCCC2)n1 (stereo not drawn) | · | · | · | · | · | –
COc1cc(NC(=O)c2ccc3c(c2)N(C)C2CCCCCN2C3=O)cc(OC)c1OC (stereo not drawn) | · | · | · | · | · | –
N#CCC(=O)Nc1nc(-c2ccc3c(c2)OCCO3)cs1 | – | – | ? | – | – | –
O=C(N=Nc1c(O)[nH]c2ccccc12)c1cc(NS(=O)(=O)c2cccs2)cc(NS(=O)(=O)c2cccs2)c1 | – | – | – | – | – | –
O=C(c1ccc([N+](=O)[O-])o1)N1CCN(c2nc3c(Cl)cccc3s2)CC1 | · | – | ? | ? | 35µM | –
S=C(NCc1ccccc1)NC1CCCCC1 | – | – | – | – | – | –
CCCCn1nc(C(=O)N2CCCC(c3nc4ccccc4s3)C2)c2ccccc2c1=O (stereo not drawn) | · | · | · | · | · | –
COc1ccc(S(=O)(=O)N(CC(=O)NCc2ccco2)C2CCCCC2)cc1OC | 50µM | – | – | – | –[12.7 µM] | –
COc1ccc(C(=O)N[C@@H]2CCC[C@@H]2C(=O)NCc2ccc(OC(F)(F)F)cc2)cc1 | · | · | · | · | · | –
C/C(=N\Nc1ccc(F)cc1F)c1ccc(F)cc1 | – | · | – | · | –[0.501 µM] | ·
O=C(Cc1ccc(Cl)cc1)Nc1nnc2n1CCS2 | · | – | 56.2µM | ? | ? | –
O=C(CCc1c[nH]c2ccccc12)NCc1ccc(Cl)cc1 | · | · | · | · | · | –
COc1ccc(-c2cc(-c3c(C)noc3C)cc3c2C(=O)N(C)C3)cn1 | · | · | · | · | · | –
Cc1ccc(C)n1C1C(=O)N(C)c2ccccc21 (stereo not drawn) | · | · | · | · | · | –
COc1ccc(-c2ccc3ncc(Nc4cc(F)cc(N5CCOCC5)c4)n3n2)cc1OC | · | · | · | · | · | –
CCCCn1c(=O)[nH]c(=O)c2c1nc(-c1ccc(-c3ccccc3Br)o1)n2CC | 14.1µM | – | – | – | 10µM | ?
COc1ccc(/C=C/C(=O)c2ccccc2O)cc1 | ? | – | ? | 63µM | 45µM | ·
N#Cc1ccc(CN2CCN(c3oc(C4CC4)nc3C#N)CC2)cc1 | · | · | · | · | · | –
CCn1ccc(C(=O)N2CCC(CC(=O)NC3CC3)C2)n1 (stereo not drawn) | · | · | · | · | · | –
SMILES | Sfp PPTase inh | HP1b binding inh | BAZ2B inh | JMJD2A Tudor | G9a block | 12-LOX inh
CCn1nc(C(=O)NCC(c2ccco2)N2CCCC2)c2ccccc2c1=O (stereo not drawn) | · | · | · | · | · | –
C/C(=N\NC(=O)c1ccc(CN2CCc3ccccc3C2)cc1)c1ccccc1O | – | – | 2.8µM | ? | – | –
O=c1[nH]c(-c2ccncc2)nc2ccccc12 | 14µM | ? | – | ? | 8.9µM | –
O=C(/C=C/c1ccco1)NC1CCCC1 | 28µM | – | ? | – | ? | –
Clc1ccc(OCCCn2cncn2)cc1Cl | ? | – | 22.4µM | 8.91µM | 10µM | –
COc1cccc(NC(=O)CN(C)C(=O)CSc2ncnc3scc(-c4ccccc4)c23)c1 | · | · | · | · | · | –
Cc1cccc(C(=O)NC(=S)NNC(=O)c2ccc(Cl)cc2)c1 | – | – | – | – | 40µM | 28µM
N=c1sccn1CC(=O)Nc1ccc(S(N)(=O)=O)cc1 | – | – | – | – | – | –
COc1ccc(NC(=O)/C(C#N)=C\c2ccc(OCc3ccc(C(=O)O)cc3)c(OC)c2)cc1 | – | ? | ? | ? | ? | –
CCCCCn1nc(C(=O)NCC2CCOC2)c2ccccc2c1=O (stereo not drawn) | · | · | · | · | · | –
Cc1ccc(NCc2n[nH]c(=S)n2Cc2ccccc2)cc1Cl | – | – | ? | ? | 18µM | ?
CCCCn1c(NCc2ccccn2)nc2ccccc21 | 56.2µM | – | · | – | ? | –
CCOC(=O)c1cc(NCc2ccc(CC)cc2)ccc1N1CCOCC1 | · | · | · | · | · | –
COC(=O)CC(NC(=O)c1cccc(CS(C)(=O)=O)c1)c1ccc(F)cc1 (stereo not drawn) | · | · | · | · | · | –
O=C(O)c1ccc(Nc2ncnc3c2cnn3Cc2ccccc2)cc1 | ? | ? | – | 50.1µM | 31.6µM | –
CCN(CC(=O)Nc1ccccc1C(F)(F)F)C(=O)C1CCC1 | · | – | – | – | – | –
Cn1ncc(N2CCOC(CCNc3nc4ccccc4s3)C2)cc1=O (stereo not drawn) | · | · | · | · | · | –
Nn1cnnc1N/N=C/c1ccc(Cl)cc1Cl | 56µM | – | ? | – | – | ?
CCc1ccc(NC(=O)Cc2nc(-c3c[nH]c(C(=O)N4CCCC4)c3)cs2)cc1 | · | · | · | · | · | –
COc1cc(C2C3=C(CC(C)(C)CC3=O)OC(N)=C2[N+](=O)[O-])ccc1O (stereo not drawn) | – | – | – | – | 50.1µM | –
Cc1ccccc1OCCC(=O)Nc1ccc(N2CCOCC2)cc1N1CCOCC1 | · | – | – | – | 44.7µM | –
COc1ccc(-c2c(=O)n(OC)c3ccccc3[n+]2[O-])cc1OC | 56.2µM | – | – | – | 31.6µM | –
C=CCNCCOCCOc1ccc(C)cc1[N+](=O)[O-] | – | – | ? | 3.16µM | 22.4µM | ?
CC(C)(C)c1ccc2c(c1)OCCOCCOCCO2 | · | · | · | · | · | –
CCOC(=O)c1c(NC(=O)CSc2nnc(CNC(=O)c3ccco3)n2C)sc2c1CCC2 | – | – | ? | – | 50µM | –
COc1cccc2c1OC1(CCN(C)CC1)N1N=C(c3ccccc3)CC21 (stereo not drawn) | · | · | · | · | · | –
O=S(=O)(NCc1ccccn1)c1ccccc1 | – | – | – | 8.9µM | – | –
CCOC(=O)C(=CNc1ccc(-c2ccco2)c(Cl)c1)C(=O)OCC | 28µM | – | – | – | · | ?
